Compound activity (PubChem BioAssay)
TDP1 cell noCPT = qHTS for Inhibitors of human tyrosyl-DNA phosphodiesterase 1 (TDP1): qHTS in cells in absence of CPT; DT40 Tdp1-/- hTDP1 cells, no CPT, ATP luminescence, 48 h; 15% of 420,000 active; AID 686978, 2013; Potency, µM (series often up to 46.2 µM), most hits filed as inhibitors; further: nearly all actives have a fitted effect of over 55% in size
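Growth kinetics read by CellTiter-Glo luminescence after ≥48 hr at 37 °C. Cells: DT40 Tdp1-/- stably carrying human TDP1, 400 per well, compound exposure in the absence of CPT (DMSO vehicle).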
TGFb SMAD3 inh = TGF-b pathway inhibition; HepG2 CAGA-GFP TGF-b/SMAD3 reporter, GFP fluorescence, 18 h; TGF-beta stimulated, 500 pg/mL final; Potency, µM (highest dose often 46.1 µM), hits mostly inhibitors; 1.2% of 410,000 active; AID 588855; further: nearly all actives have a fitted effect of over 65% in size
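HEPG2 CAGA-GFP, 1000 cells/well; 2 h settle, 37 C; cpd via pin tool; TGF-b 500 pg/mL final; 18 h, 37 C; GFP imaging ex488/em500-530; %Activity normalised to -TGF-b and +DMSO controls; CRC fit, curve class.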
S2 tox = reduces viability in counter-screen for ATXN expression inhibitors; Potency, µM (doses to about 56.7 µM), most hits filed as cytotoxic; 0.49% of 400,000 active; AID 651635; S2 cells (HEK-293 line with an ATXN2-luciferase reporter) viability, CellTiter-Fluor protease fluorescence, 24 h; further: nearly all actives have a fitted effect of over 40% in size
HepG2 viability = counter-screen for TGF-b inhibitors: cytotoxicity in HepG2 cells; HepG2 CAGA-GFP viability, ATP luminescence, 18 h; 0.76% of 410,000 active; Potency, µM (top dose mostly 46.1 µM), actives largely listed as cytotoxic
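HepG2 CAGA-GFP cells (1000/well, DMEM with 1% FBS) received compound, then TGF-beta at 500 pg/mL final, and were incubated 18 hours at 37 degrees C. Viability was read by CellTiter-Glo luminescence. Media-only wells were set as complete cell-killing and DMSO as no toxicity.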
ATXN2 expr inh = inhibitors of ATXN2 expression; Potency, µM (titrated, usually from 57 µM), usual class: inhibitors; HEK-293 ATXN2-luciferase reporter, luminescence, 24 h; AID 1745845; 0.72% of 360,000 active; further: nearly all actives have a fitted effect of over 55% in size
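ATXN2-luciferase reporter cells (luciferase flanked by upstream and downstream ATXN2 gene portions) were treated 24 h at 37 °C with compounds at up to 57 uM. SteadyGlo luminescence gave expression; GF-AFC fluorescence gave viability.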
DT40 TDP1 CPT = growth inhibition of DT40 Tdp1-/-;hTDP1 cells with camptothecin (screen for TDP1 inhibitors); chicken DT40 Tdp1-/-;hTDP1 cells + 20 nM CPT, ATP luminescence, 48 h; AID 686979; Potency, µM (top dose mostly 46.2 µM), most hits filed as inhibitors; 12% of 420,000 active; further: nearly all actives have a fitted effect of over 55% in size
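Chicken DT40 Tdp1-/- cells stably complemented with human TDP1 were seeded at 400 cells/well in medium containing 20 nM camptothecin, exposed to pin-transferred compounds, and grown at 37 °C for at least 48 hr. Viability was read as ATP luminescence.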
Of the large screens only hits and unclear results are named; the others gave an inactive call. An excerpt weighted towards active compounds, which were near 17% of everything screened. The call rests on the fitted dose curve; in most records, active means well fitted curve in the direction sought with a large enough effect; inconclusive means small, poorly fitted or top-dose-only effect, or another doubt; inactive means no such curve, though single readings can be large; an effect the other way counts as inactive or inconclusive.

O=C(CCCC(=O)NCCc1ccccc1)NCCc1ccccc1	none
COc1ccc([N+](=O)[O-])cc1C(=O)Nc1ccc(Cc2ccncc2)cc1	TDP1 cell noCPT inconclusive (no result: S2 tox)
CCOC(CNc1ncnc2sc(-c3ccccc3)cc12)OCC	DT40 TDP1 CPT inconclusive
Cc1cccc(Nc2nn3c(=O)c4ccccc4nc3s2)c1	none
O=C(NCc1ccccc1)c1ccc(CNS(=O)(=O)c2ccc(Br)cc2)cc1	none
COc1ccc(OC)c2c1sc(=NC(=O)C(C)(C)C)n2C	TDP1 cell noCPT inconclusive, DT40 TDP1 CPT 21µM
CN(C)/N=C/c1ccc(Sc2ccccc2[N+](=O)[O-])o1	TDP1 cell noCPT inconclusive, DT40 TDP1 CPT inconclusive
CCn1nc(NC(=O)c2ccccn2)c2cc3cccc(C)c3nc21	TDP1 cell noCPT 18.4µM, DT40 TDP1 CPT inconclusive
O=C1c2cccc3cccc(c23)C(=O)N1CC1CCN(CC(O)COc2ccc3ccccc3c2)CC1 (centres undefined)	TDP1 cell noCPT 12µM, TGFb SMAD3 inh inconclusive, HepG2 viability 16µM, ATXN2 expr inh inconclusive, DT40 TDP1 CPT 15µM
CCn1cc2nc(SCc3ccccc3F)n(Cc3ccc(C)cc3)c(=O)c2n1	TDP1 cell noCPT 11.6µM, TGFb SMAD3 inh inconclusive, DT40 TDP1 CPT 20.6µM
COc1ccc(/C=C/C(=O)c2c(O)c(OC)c3occc3c2OC)cc1OC	TDP1 cell noCPT 10µM, DT40 TDP1 CPT 11.2µM (no result: TGFb SMAD3 inh, S2 tox, HepG2 viability, ATXN2 expr inh)
CCn1cc2nc(SCc3ccccc3)n(Cc3ccc(C)cc3)c(=O)c2n1	TDP1 cell noCPT 10.3µM, DT40 TDP1 CPT 16.4µM
N#CCNc1ccc([N+](=O)[O-])cc1C#N	none (no result: ATXN2 expr inh)
O=C(NCCN1CCCCC1)c1ccc(Oc2cc(Cl)cc(Cl)c2)o1	TDP1 cell noCPT inconclusive, TGFb SMAD3 inh inconclusive, DT40 TDP1 CPT inconclusive
O=C(Nc1ccccc1)Nc1cccc2ccccc12	TDP1 cell noCPT inconclusive, DT40 TDP1 CPT 16.4µM
CC(C)c1ccc(CNc2cc(N3CCCC3)ccc2[N+](=O)[O-])cc1	TDP1 cell noCPT inconclusive, S2 tox inconclusive, DT40 TDP1 CPT 18.4µM
CC(C)c1ccc(NC(=O)COc2ccc(F)cc2C(=O)c2cnn(-c3ccccc3)c2)cc1	TDP1 cell noCPT 13µM, DT40 TDP1 CPT inconclusive
CC(=O)N1CCN(c2csc3ccc(F)cc3c2=O)CC1	S2 tox inconclusive
CCCSc1nn2c(=O)c3ccccc3nc2s1	DT40 TDP1 CPT 18.4µM
Cc1csc(SC(C)c2nc3scc(-c4ccccc4)c3c(=O)[nH]2)n1 (centres undefined)	TDP1 cell noCPT 21µM, TGFb SMAD3 inh inconclusive, DT40 TDP1 CPT inconclusive (no result: ATXN2 expr inh)
CCN(C(=O)COC(=O)/C=C/c1nc2ccccc2s1)c1c(N)n(Cc2ccccc2)c(=O)[nH]c1=O	none
Cc1ccc(NC(=O)C2CCCN2S(=O)(=O)c2ccc3nc(-c4ccccc4)[nH]c3c2)cc1F (centres undefined)	TDP1 cell noCPT 10µM, TGFb SMAD3 inh inconclusive, DT40 TDP1 CPT 18µM (no result: S2 tox, ATXN2 expr inh)
Cc1ccc(C(=O)NCc2cccnc2)cc1S(=O)(=O)Nc1ccccc1	none
Cc1ccc(NC(=O)Cn2nc(-c3ccccc3Cl)ccc2=O)c(Br)c1	none
Cc1cccc(NC(=O)CNC(=O)COc2ccc(-c3ccc(C#N)cc3)cc2)c1C	TDP1 cell noCPT 13µM
COc1ccc(/C=N/NC(=O)Cn2c(Cc3ccc(OC)c(OC)c3)nc3ccccc32)cc1	TDP1 cell noCPT inconclusive, TGFb SMAD3 inh inconclusive
O=C(NCCOc1ccccc1)C1Nc2ccc(C(F)(F)F)cc2C2c3ccccc3CC12 (centres undefined)	TDP1 cell noCPT inconclusive, TGFb SMAD3 inh inconclusive, HepG2 viability 16µM, DT40 TDP1 CPT inconclusive
CC1=NOC(=O)/C1=C/c1ccc(O)c(Br)c1	TDP1 cell noCPT inconclusive
CC(=O)NCCNc1cc(-c2ccccc2CN(C)C)ncn1	none (no result: TGFb SMAD3 inh, S2 tox, HepG2 viability, ATXN2 expr inh)
COc1ccc(NC(=O)C2(C)CCN2Cc2ccccc2OC(F)F)cc1OC (centres undefined)	TDP1 cell noCPT 12µM, DT40 TDP1 CPT inconclusive
O=C(NC(=S)Nc1ccc(Cl)cc1)c1ccccc1	none
O=C(Nc1ccc(-c2csc(Nc3ccccc3)n2)cc1)c1cc([N+](=O)[O-])cc(C(F)(F)F)c1	TDP1 cell noCPT 18.4µM, TGFb SMAD3 inh inconclusive, S2 tox 12.6µM, ATXN2 expr inh inconclusive, DT40 TDP1 CPT inconclusive
CCOC(=O)N1CCN(Cc2nc3cc(NC(=O)C(C)C)ccc3n2C)CC1	none
CCN1C(=NCCc2cccs2)N[C@@H](c2cccs2)C(C(=O)OC)=C1C	TDP1 cell noCPT 21µM, S2 tox inconclusive, DT40 TDP1 CPT 6.5µM
O=[N+]([O-])c1ccc(O)c(/C=N/NC(=S)Nc2ccc(Cl)cc2Cl)c1	TDP1 cell noCPT 20.6µM, TGFb SMAD3 inh inconclusive, DT40 TDP1 CPT 16.4µM
COc1ccc(N2C(=O)[C@H]3[C@@H](C2=O)C2c4ccccc4C=NN2[C@H]3C(=O)C(C)(C)C)cc1 (some centres undefined)	none
COc1ccc(OC)c(S(=O)(=O)NCc2ccc(N3CCN(C)CC3)cc2)c1	none
O=C(C[n+]1ccc(-c2cc(C(=O)Nc3cccc(C(F)(F)F)c3)c3ccccc3n2)cc1)c1cccc([N+](=O)[O-])c1	TDP1 cell noCPT 23µM, TGFb SMAD3 inh inconclusive, S2 tox inconclusive, ATXN2 expr inh inconclusive, DT40 TDP1 CPT inconclusive
CCOC(=O)c1c(Nc2ccc(O)cc2)nnc(-c2ccccc2)c1-c1ccccc1	TDP1 cell noCPT inconclusive, DT40 TDP1 CPT inconclusive
CCc1ccc(Nc2ncc3c(n2)CC(c2ccc(OC)cc2)CC3=O)cc1 (centres undefined)	TDP1 cell noCPT 16µM, DT40 TDP1 CPT inconclusive
COc1ccccc1-c1nnc(C2CCN(S(=O)(=O)c3ccccc3)CC2)o1	TDP1 cell noCPT 14.6µM, TGFb SMAD3 inh inconclusive, DT40 TDP1 CPT inconclusive
O=C(/C=C/c1ccco1)NC(=S)Nc1ccc(N2CCOCC2)c(Cl)c1	TDP1 cell noCPT 4.6µM, DT40 TDP1 CPT 5.2µM
CN1CCN(CCCNC(=O)c2cn(C3CCCCC3)c(=O)c3c2c2ccccc2n3C)CC1	none
Cc1nc2ccccc2n1CCc1nc2c3ccccc3nc(=S)n2[nH]1	none
